The values that follow come from PubChem BioAssay (Tox21).

Values without a mark were called inactive. Calls come from the whole dose curve; as a rule, active = well fitted activation curve with a large enough effect in the repeat runs; inconclusive = weak or mixed curves; inactive = flat fitted curve, though single readings scatter.
% is set by controls: 0 for no effect and ±100 for the full control effect.

Sequence of KiSS-1 receptor (Homo sapiens) (Q969F8 whole entry, looked up): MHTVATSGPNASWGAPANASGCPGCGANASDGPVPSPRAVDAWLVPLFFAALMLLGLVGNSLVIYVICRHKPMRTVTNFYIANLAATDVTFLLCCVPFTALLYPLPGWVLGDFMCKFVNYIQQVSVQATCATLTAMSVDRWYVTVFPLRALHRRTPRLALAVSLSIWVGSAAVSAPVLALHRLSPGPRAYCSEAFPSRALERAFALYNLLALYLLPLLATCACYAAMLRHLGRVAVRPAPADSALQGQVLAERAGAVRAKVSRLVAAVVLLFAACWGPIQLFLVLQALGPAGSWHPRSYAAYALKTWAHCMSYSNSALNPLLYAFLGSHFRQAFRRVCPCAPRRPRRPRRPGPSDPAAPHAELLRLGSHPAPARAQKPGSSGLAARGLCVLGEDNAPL

The test deals with KiSS-1 receptor (Homo sapiens) (UniProt Q969F8). The experiment in a line: Human kisspeptin (KISS1R) small molecule agonists, calcium flux assay in KISS1R-HEK293 cells (AID 1920064). As to conditions: KISS1R-HEK293, calcium flux fluorescence, agonist; series mostly up to 76.8 µM; activation: at the top concentration. From the text:
National Center for Advancing Translational Sciences [NCATS]
Division of Preclinical Innovation [DPI]
U.S. Environmental Protection Agency [EPA]
National Institutes of Environmental Health Sciences [NIEHS]
National Toxicology Program [NTP]
U.S. Food and Drug Administration [FDA]
Kisspeptin and its receptor KISS1R play key roles in mammalian reproduction due to their involvement in the onset of puberty and control of the hypothalamic-pituitary-gonadal axis such as regulates GnRH release from the hypothalamus. The kisspeptin/KISS1R system also plays a direct role in peripheral organs (including the ovary, testis, uterus, and placenta) and is implicated in reproductive diseases such as miscarriage and polycystic ovary syndrome (PCOS). Abnormal KISS1R activity is associated with abnormal puberty, infertility, endometriosis, and hormone-dependent tumors. The KISS1 receptor (KISS1R, also called GPR54), a G-protein-coupled receptor (GPCR), acts (through phospholipase C) to increase intracellular inositol trisphosphate and then release intracellular calcium stores. Cell-based KISS1R-HEK293 assay is using HEK293 cells that have been genetically engineered to express the human KISS1R, which activity can be measured by calcium signaling. A compound/drug can activate (agonist) KISS1R that can be monitored by levels of intracellular calcium.
KISS1R-HEK293 cells developed by Codex Corp contain human KISS1R gene, which was stably integrated into HEK 293 cells. The compound activation can be detected by fluorescence intensity via calcium flux assay. This cell line has been used to screen the Tox21 10K compound library to identify agonists of KISS1R.
KISS1R-Hek293 cells were dispensed at 1500 cells/4uL/well in 1536-well black wall/clear bottom plates using a multidrop dispenser. After the assay plates were incubated at a 37 C/5% CO2 incubator for 18 hours, 4 microL of Calcium Dye Solution was added to each well. The plates were incubated at 37 C for 1 hour. And then 23 nL of compounds dissolved in DMSO, positive controls, or DMSO only was transferred to the assay plate by a pin tool station. The fluorescence intensity in the plates was measured using FDSS 7000EX kinetic plate reader with a filter set of Ex/Em=480/540 for 3 min at 1 sec intervals. Each test compound was measured at 15 concentrations and in triplicates.
(In general: Calcium assays in cells follow changes in intracellular calcium, usually with a dye or a luminescent sensor.)
For `CCOC(=O)c1ncn2c1CN(C)C(=O)c1c(I)cccc1-2`, the “activation” value is 0.0228% [at 35.3 µM].
To `Oc1ccc(C2(c3ccc(O)cc3)c3ccccc3-c3ccccc32)cc1` belongs -3.04%.
As to `CC(=O)[O][Pb]([c]1ccccc1)([c]1ccccc1)[c]1ccccc1`, the “activation” value was 29.2%.
`Fc1ccc(Oc2ccnc3cc(Cl)cc(Cl)c23)cc1`: the “activation” value was 0.234%.
As for `CNC(=O)Oc1cc(C)c(SC)c(C)c1`, the “activation” value was 0.454%.
On to `C[N+](C)(C)CCOC(=O)C(O)(c1ccccc1)c1ccccc1`, for which the “activation” value was -0.666% [at 35.3 µM].
Regarding `O=C1c2ccccc2C(=O)C1C(=O)C(c1ccccc1)c1ccc(Cl)cc1` (stereo not given), the “activation” value is 2.6%.
With `CCCCN(N=O)C(=N)N[N+](=O)[O-]`, the “activation” value is 1.51%.
As to `CC(=O)OCC1=C(C(=O)O)N2C(=O)[C@@H](N)[C@H]2SC1`, the activation is -0.221% [at 15.8 µM].
Take `CCOC(=O)/C=C(C)/C=C/C[C@@H](C)CCCC(C)C`: the “activation” value was -1.57%.
`Clc1c(Cl)c(Cl)c(Cl)c(Cl)c1Cl`: the activation is 2.59% [at 6.97 µM].
Regarding `Cc1cc(C(C)(C)c2ccc(O)c(C)c2)ccc1O`, the “activation” value is 1.3%.
On to `N#CC(C#N)=Cc1ccc(O)c(O)c1`, for which the “activation” value was -0.604% [at 35.3 µM].
The value for `CCCCC(CC)COP(=O)(Oc1ccccc1)Oc1ccccc1` (stereo not given) was 10.7%; that for `COCc1cnc(C2=NC(C)(C(C)C)C(=O)N2)c(C(=O)O)c1` (stereo not given) was 0.0199%; that for `CC1(C)COP(Oc2ccccc2)OC1` was -1.59%.
Regarding `CCCSP(=O)(OCC)SCCC`, the “activation” value was 0.227%.
Turning to `O=C(NC(=O)c1cc(F)c(F)cc1Cl)Nc1cc(F)ccc1N1CCC(C(=O)O)CC1`, the “activation” value is 9.51% [at 35.3 µM].
With `O=C=Nc1ccc(Cl)cc1`, the “activation” value is -0.416%.
As for `N#C/C=C/C#N`, the “activation” value is 0.0386%.
Take `ClC(Cl)=C(Cl)Cl`: the “activation” value was -4.94%.
On to `Cc1c([N+](=O)[O-])c(C)c([N+](=O)[O-])c(C(C)(C)C)c1[N+](=O)[O-]`, for which the “activation” value was 9.23%.
Regarding `c1csc(-c2ccc(-c3cccs3)s2)c1`, the “activation” value is 0.359%.
`C=C(C)CN(CC)c1c([N+](=O)[O-])cc(C(F)(F)F)cc1[N+](=O)[O-]`: the “activation” value is 1.74%.
With `Nc1c(Cl)c(F)nc(OCC(=O)O)c1Cl`, the “activation” value is -2.44%.
The value for `CCC1(c2ccccc2)C(=O)NC(=O)NC1=O` was -0.19%; that for `C=CCC1([C@H](C)CCC)C(=O)NC(=O)NC1=O` was 0.851%.
On to `CON(C)C(=O)Nc1ccc(Br)cc1`, for which the “activation” value is 0.519%.
For the compound `COc1ccc([N+](=O)[O-])cc1O`, the “activation” value was -1.2% [at 35.3 µM].
Take `O=C1CCCCC1Cl` (stereo not given): the “activation” value is -3.19%.
Take `CCCN(CCC)CCc1c[nH]c2ccccc12`: the “activation” value is 0.06%.
For the compound `CCO[C@H]1O[C@@H]2OC3(C)CC[C@H]4[C@H](C)CC[C@@H]([C@H]1C)[C@@]24OO3`, the “activation” value was 1.76% [at 35.3 µM].
Regarding `C=CC(=C)C`, the “activation” value is -1.77%.
In the case of `Cc1cc2c3c(c1)C(c1ccccc1)=N[C@@H](NC(=O)c1ccncc1)C(=O)N3CC2`, the “activation” value was 2.74%.
For `COc1cc(CC#N)cc(OC)c1OC`, the “activation” value is -1.04% [at 35.3 µM].
Turning to `CN/C(=N\[N+](=O)[O-])NCc1cnc(Cl)s1`, the “activation” value is 2.43%.
To `Clc1ccccc1N1CCNCC1` belongs -0.812% [at 35.3 µM].
As for `ClP(Cl)(Cl)(Cl)Cl`, the “activation” value is 2.84%.
To `CC(C)NCC(O)c1ccccc1Cl` (stereo not given) belongs 0.134% [at 35.3 µM]; to `OC(c1ccc(Cl)cc1)(c1ccc(Cl)cc1)C(Cl)(Cl)Cl`, -1.54%.
